Here are results for eight molecules from PubChem BioAssay (NCI).

Holding throughout (experiment): NCI-60 one-dose screen, 48 h (100 = growth as untreated, 0 = no growth, -100 = all killed)
For one experiment, the system named is SK-MEL-2 melanoma. As to conditions: 10 µM unless noted.
The subject of another experiment is EKVX NSCLC. As to conditions: 10 µM unless noted.
For a further experiment, the system named is SN12C renal. To be noted: 10 µM unless noted.
The next experiment concerns UO-31 renal. To be noted: 10 µM unless noted.
Another experiment concerns TK-10 renal. To be noted: 10 µM unless noted.
Another experiment has as its system ACHN renal. To be noted: 10 µM unless noted.
A further experiment has as its system CAKI-1 renal. To be noted: 10 µM unless noted.
A further experiment deals with A498 renal. To be noted: 10 µM unless noted.
For a further experiment, the system named is CCRF-CEM leukemia. To be noted: 10 µM unless noted.
The next experiment concerns MOLT-4 leukemia. To be noted: 10 µM unless noted.
The next experiment has as its system SR leukemia. As to conditions: 10 µM unless noted.
In another experiment the test system is RPMI-8226 leukemia. To be noted: 10 µM unless noted.
For the next experiment, the system named is OVCAR-8 ovarian. To be noted: 10 µM unless noted.
A further experiment has as its system OVCAR-5 ovarian. As to conditions: 10 µM unless noted.
In the next experiment the test system is OVCAR-4 ovarian. To be noted: 10 µM unless noted.
The next experiment concerns SK-OV-3 ovarian. To be noted: 10 µM unless noted.
The test system of a further experiment is IGROV1 ovarian. As to conditions: 10 µM unless noted.
A further experiment relates to HS 578T breast. To be noted: 10 µM.
The subject of another experiment is NCI/ADR-RES ovarian. As to conditions: 10 µM unless noted.
The subject of another experiment is OVCAR-3 ovarian. To be noted: 10 µM unless noted.

The panel holds about 83,000 compounds, 20% with a hit somewhere; the sample as a whole holds those more often.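 96-well plates, one dose, 48 hours. Percent growth reported; active if below 10.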 Unmarked numbers belong to inactive results. Activity calls are given as the source filed them.

As for `CCCCCCCCCCC(C(O)c1ccccc1)N1CCCCC1` (configuration not stated), the growth in the experiment on SK-MEL-2 melanoma was 53.8%; with EKVX NSCLC, 33.5%; in the experiment on SN12C renal it was 43.2%; in the experiment on UO-31 renal, -1.17% (active); with TK-10 renal it was 76.8%; in the experiment with ACHN renal, 42.1%. The growth is -21.1% (active) in the experiment on CAKI-1 renal; 75.1% with A498 renal; 0.764% (active) in the experiment with CCRF-CEM leukemia; 6.36% (active) in the experiment with MOLT-4 leukemia; 0.484% (active) with SR leukemia; -50.3% (active) in the experiment on RPMI-8226 leukemia. For the same molecule, the growth with OVCAR-8 ovarian is 62.8%; in the experiment on OVCAR-5 ovarian, 47.4%; with OVCAR-4 ovarian, 41%; with SK-OV-3 ovarian, 36.1%; in the experiment on IGROV1 ovarian it was 2.8% (active); with HS 578T breast, 18.3%. For the same molecule, in the experiment with NCI/ADR-RES ovarian, the growth was 49.8%.

As for `CC1(C)CC[C@]2(C(=O)N3CCNCC3)CC[C@]3(C)C(=CC[C@@H]4[C@@]5(C)CCC(=O)C(C)(C)[C@@H]5CC[C@]43C)[C@@H]2C1`, the growth in the experiment with SK-MEL-2 melanoma was 105%; in the experiment with EKVX NSCLC, 96.7%; in the experiment with SN12C renal, 101%; in the experiment with UO-31 renal, 94.8%; with TK-10 renal, 101%; in the experiment with ACHN renal, 112%. For the same molecule, the growth was 94.2% with CAKI-1 renal; 126% in the experiment on A498 renal; 106% with CCRF-CEM leukemia; 103% with MOLT-4 leukemia; 109% in the experiment on SR leukemia; 104% in the experiment with RPMI-8226 leukemia. For the same molecule, the growth in the experiment on OVCAR-8 ovarian is 95.9%; with OVCAR-5 ovarian, 109%; in the experiment with OVCAR-4 ovarian, 103%; with SK-OV-3 ovarian, 109%; in the experiment with IGROV1 ovarian, 113%; in the experiment on OVCAR-3 ovarian it was 118%. In addition, the growth in the experiment with HS 578T breast was 104%; in the experiment with NCI/ADR-RES ovarian, 103%.

With `CC(CN1CCN(C)CC1)CN1c2ccccc2Sc2ccc(C(F)(F)F)cc21` (configuration not stated), the growth with SK-MEL-2 melanoma is 70%; with EKVX NSCLC it was 70.4%; in the experiment on SN12C renal it was 47.2%; with UO-31 renal, 39.2%; with TK-10 renal, 21%; with ACHN renal, 38.1%. In addition, the growth is 37.3% in the experiment with CAKI-1 renal; 60.3% with A498 renal; 25.2% with CCRF-CEM leukemia; 15.9% in the experiment on MOLT-4 leukemia; -23.2% (active) in the experiment on SR leukemia; 71.3% in the experiment on RPMI-8226 leukemia. Besides, the growth is 71.9% in the experiment on OVCAR-8 ovarian; 68% in the experiment with OVCAR-5 ovarian; 54.5% with OVCAR-4 ovarian; 92.4% in the experiment on SK-OV-3 ovarian; 10.9% in the experiment on IGROV1 ovarian; 42.9% in the experiment on OVCAR-3 ovarian. The growth with HS 578T breast is 60.7%; with NCI/ADR-RES ovarian, 52.8%.

`CCN(C)CCCOc1ccc(/C(=C(\C)Cc2cccc(OC)c2)c2ccc(OC(C)=O)cc2)cc1`: the growth with SK-MEL-2 melanoma is 103%; with EKVX NSCLC, 92.5%; in the experiment with SN12C renal, 95%; with UO-31 renal it was 92%; in the experiment on TK-10 renal it was 95%; in the experiment with ACHN renal, 104%. Further, the growth with CAKI-1 renal was 94.9%; in the experiment on A498 renal, 94.3%; with CCRF-CEM leukemia, 96.6%; in the experiment on MOLT-4 leukemia it was 103%; with SR leukemia, -8.45% (active); with RPMI-8226 leukemia, 102%. For the same molecule, the growth was 105% in the experiment on OVCAR-8 ovarian; 99.6% in the experiment on OVCAR-5 ovarian; 103% in the experiment on OVCAR-4 ovarian; 93.7% with SK-OV-3 ovarian; 102% with IGROV1 ovarian; 105% with OVCAR-3 ovarian. The growth in the experiment on NCI/ADR-RES ovarian was 101%.

Take `CN(C)c1ccc(/C=N/Nc2nnc3n2N=C(c2ccc(Cl)cc2)CS3)cc1`: the growth in the experiment on SK-MEL-2 melanoma was 97.5%; in the experiment on EKVX NSCLC, 89%; in the experiment on SN12C renal, 95%; in the experiment with UO-31 renal it was 74.9%; with TK-10 renal, 92.9%; with ACHN renal, 99.5%. For the same molecule, the growth was 96.8% in the experiment with CAKI-1 renal; 85.6% in the experiment with A498 renal; 86.8% with CCRF-CEM leukemia; 66.6% in the experiment with MOLT-4 leukemia; 94.1% in the experiment with SR leukemia; 82.5% with RPMI-8226 leukemia. Also, the growth with OVCAR-8 ovarian was 96.5%; in the experiment on OVCAR-5 ovarian it was 108%; with OVCAR-4 ovarian it was 98.8%; with SK-OV-3 ovarian, 108%; with IGROV1 ovarian, 84.4%; with OVCAR-3 ovarian, 102%. In addition, the growth in the experiment with NCI/ADR-RES ovarian is 94%.

`C/C=C(\C)C(C(=O)NC1CCCCC1)N(C(=O)C1CCc2cc(F)ccc2O1)c1ccc([N+](=O)[O-])cc1` (configuration not stated): the growth in the experiment with SK-MEL-2 melanoma was 99.6%; in the experiment with EKVX NSCLC it was 84.2%; in the experiment on SN12C renal, 93.4%; in the experiment with UO-31 renal it was 69.1%; with TK-10 renal it was 89.9%; in the experiment with ACHN renal it was 89.7%. Besides, the growth with CAKI-1 renal is 80.2%; in the experiment with A498 renal it was 90.3%; in the experiment on CCRF-CEM leukemia, 97.3%; in the experiment with MOLT-4 leukemia it was 76.4%; in the experiment on SR leukemia it was 101%; with RPMI-8226 leukemia, 79.1%. Besides, the growth is 88.4% in the experiment on OVCAR-8 ovarian; 93.4% with OVCAR-5 ovarian; 79% in the experiment on OVCAR-4 ovarian; 90.5% in the experiment on SK-OV-3 ovarian; 85.8% in the experiment with IGROV1 ovarian; 89.4% in the experiment on OVCAR-3 ovarian. In addition, the growth in the experiment on HS 578T breast was 80.2%; in the experiment with NCI/ADR-RES ovarian, 85.7%.

Take `O=[N+]([O-])c1cccc(N=C(Nc2cccc([N+](=O)[O-])c2)c2ccccc2)c1`: the growth with SK-MEL-2 melanoma is 77.9%; with EKVX NSCLC it was 81.4%; in the experiment on SN12C renal, 83.4%; in the experiment with UO-31 renal, 40.5%; in the experiment with TK-10 renal, 78.8%; in the experiment with ACHN renal it was 93.8%. For the same molecule, the growth in the experiment on CAKI-1 renal was 80.3%; in the experiment on A498 renal, 104%; in the experiment on CCRF-CEM leukemia it was 65.3%; in the experiment with MOLT-4 leukemia, 59.4%; in the experiment with SR leukemia, 70.4%; with RPMI-8226 leukemia, 58.2%. The growth in the experiment with OVCAR-8 ovarian is 93.4%; with OVCAR-5 ovarian it was 99.9%; in the experiment with OVCAR-4 ovarian, 84.7%; in the experiment on SK-OV-3 ovarian, 107%; with IGROV1 ovarian it was 84.4%; in the experiment with OVCAR-3 ovarian, 88.2%. In addition, the growth with HS 578T breast is 97.9%; in the experiment on NCI/ADR-RES ovarian it was 75.6%.

On to `Oc1c(C(c2ccc(F)cc2)N2CCCCC2)ccc2cncnc12` (configuration not stated), for which the growth with SK-MEL-2 melanoma was -16.6% (active); in the experiment with EKVX NSCLC, 16.9%; with SN12C renal it was 10%; with UO-31 renal, 11%; in the experiment on TK-10 renal it was 9.03% (active); in the experiment on ACHN renal, 10.9%. Besides, the growth in the experiment with CAKI-1 renal is 19%; in the experiment on A498 renal, -8.07% (active); with CCRF-CEM leukemia, 18.5%; with MOLT-4 leukemia it was 13.1%; in the experiment on SR leukemia, 15.7%; with RPMI-8226 leukemia, 22.1%. Besides, the growth with OVCAR-8 ovarian is 8.68% (active); with OVCAR-5 ovarian, 22.3%; in the experiment on OVCAR-4 ovarian, 5.59% (active); with SK-OV-3 ovarian, -14.9% (active); in the experiment with IGROV1 ovarian, 9.64% (active); in the experiment with OVCAR-3 ovarian it was 11.1%. Further, the growth in the experiment on HS 578T breast was 13%; in the experiment on NCI/ADR-RES ovarian, 20.3%.
